Rows were chosen to be rich in hits. Some 13% of all compounds tested hit in one or more screens of this group.
USP17 block: inhibitors of human USP17 deubiquitinase. Ubiquitin carboxyl-terminal hydrolase 17-like protein 5 (Homo sapiens), A8MUK1. purified USP17, Ub-rhodamine cleavage fluorescence, 3 h. inhibition, % at 50 µM. 47,000 compounds, 6.5% hits. AID 1645855, 2021
OTUD3 block: inhibitors of human OTUD3 deubiquitinase; inhibition, % at 25 µM; purified OTUD3, Ub-rhodamine fluorescence, 2 h; 47,000 compounds, 0.7% hits
USP28 inh: inhibitors of human USP28 deubiquitinase | Ubiquitin carboxyl-terminal hydrolase 28 (Homo sapiens), Q96RU2 | purified USP28, Ub-rhodamine cleavage fluorescence, 30 min | inhibition, % at 25 µM | 47,000 compounds, 3% hits
USP30 block: inhibitors of human USP30 deubiquitinase. Ubiquitin carboxyl-terminal hydrolase 30 (Homo sapiens), Q70CQ3. purified USP30, Ub-rhodamine cleavage fluorescence. inhibition, % at 25 µM. 47,000 compounds, 5.3% hits
USP8 block: inhibitors of human USP8 deubiquitinase; Ubiquitin carboxyl-terminal hydrolase 8 (Homo sapiens), P40818; purified USP8, Ub-rhodamine cleavage fluorescence, 30 min; 47,000 compounds, 4.2% hits; inhibition, % at 20 µM; AID 1645853, 2021
Target sequence (P40818 whole entry, looked up): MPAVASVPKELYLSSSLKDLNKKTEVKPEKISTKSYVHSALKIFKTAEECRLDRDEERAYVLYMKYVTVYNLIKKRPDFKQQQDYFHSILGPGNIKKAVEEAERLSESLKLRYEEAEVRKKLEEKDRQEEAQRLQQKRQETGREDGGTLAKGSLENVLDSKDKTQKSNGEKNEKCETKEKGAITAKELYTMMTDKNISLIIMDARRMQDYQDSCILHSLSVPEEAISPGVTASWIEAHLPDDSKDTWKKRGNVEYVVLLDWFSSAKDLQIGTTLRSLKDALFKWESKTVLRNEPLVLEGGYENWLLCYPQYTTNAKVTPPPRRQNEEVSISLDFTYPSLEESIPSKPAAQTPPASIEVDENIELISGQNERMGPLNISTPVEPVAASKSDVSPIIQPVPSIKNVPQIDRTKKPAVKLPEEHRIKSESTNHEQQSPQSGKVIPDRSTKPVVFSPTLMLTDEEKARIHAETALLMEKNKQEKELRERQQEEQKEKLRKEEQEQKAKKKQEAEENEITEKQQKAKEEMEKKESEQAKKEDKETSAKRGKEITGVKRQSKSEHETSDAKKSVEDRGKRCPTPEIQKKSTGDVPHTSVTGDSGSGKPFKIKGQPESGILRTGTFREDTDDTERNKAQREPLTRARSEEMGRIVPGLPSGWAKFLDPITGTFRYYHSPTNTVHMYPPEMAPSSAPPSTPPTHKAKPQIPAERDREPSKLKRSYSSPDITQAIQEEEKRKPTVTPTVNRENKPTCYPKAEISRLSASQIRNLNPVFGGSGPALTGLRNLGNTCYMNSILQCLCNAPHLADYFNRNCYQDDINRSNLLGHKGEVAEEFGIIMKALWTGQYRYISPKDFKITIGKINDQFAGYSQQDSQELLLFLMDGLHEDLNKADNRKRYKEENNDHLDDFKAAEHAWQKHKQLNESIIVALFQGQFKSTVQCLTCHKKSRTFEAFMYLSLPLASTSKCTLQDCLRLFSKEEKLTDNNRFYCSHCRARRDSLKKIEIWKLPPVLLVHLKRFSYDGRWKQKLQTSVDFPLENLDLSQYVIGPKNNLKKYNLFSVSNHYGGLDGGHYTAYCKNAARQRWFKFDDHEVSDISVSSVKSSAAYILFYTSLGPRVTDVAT
Numbers stand for hits; n = inactive; x = no result given. No stated cut-off is given here; in the data, active means inhibition above about 30%; inactive means the rest.

SMILES | USP17 block | OTUD3 block | USP28 inh | USP30 block | USP8 block
O=C(Cn1cnc2sc(-c3ccccc3)cc2c1=O)N(Cc1ccccc1F)C1CC1 | 34.4 | n | 30.7 | 35.1 | n
Cc1cc(=O)n(C)c2c(O)c3c(cc12)c(C)cc(=O)n3C | 77 | 57 | 70 | n | 50
COc1ccc(S(=O)(=O)Nc2c(C)c(C)cc3c2nc(C)n3Cc2cccc(C)c2)cc1 | n | n | n | 33 | n
CCOC(=O)N1CCC(NC(=O)c2cn(-c3ccccc3Cl)nn2)CC1 | n | n | n | n | n
Cc1cccc(OCc2nnc(SCC(=O)Nc3cccc(F)c3C)o2)c1 | n | n | 44 | n | n
CN1CCN(C(=O)c2cc(-c3ccn(CC4CC4)n3)n3ccccc23)CC1 | n | n | n | n | n
COc1cc(OC)cc(-n2c(=O)c3sccc3n(CC(=O)Nc3ccc(C)cc3)c2=O)c1 | 62 | n | n | n | n
COc1ccc(NC(=O)CC2C(=O)NCCN2C(=O)Nc2ccccc2OC)cc1 (configuration not stated) | n | n | n | n | n
CCC(=O)Nc1cccnc1-c1ccc(C(=O)Nc2ccc(C)cc2C)cc1 | x | n | n | n | n
CC(C)CN1CC2(CCN(C(=O)c3cccnc3)CC2)C2(CCNC2=O)C1 (configuration not stated) | n | n | n | n | n
COc1cc2c(oc(=O)c3cc(C)cc(OC)c32)c2c([C@@H]3OC(C)[C@@H](O)[C@@](C)(O)C3O)ccc(O)c12 (some centres not stated) | 78.9 | n | n | n | 58.8
CC(C)NC(=O)Cn1cccc1-c1nc(-c2ccc3c(c2)OCO3)no1 | n | n | n | n | n
CC1CCN(Cc2ccc(CNC(=O)C3Cc4ccccc4O3)cc2)CC1 (configuration not stated) | n | n | n | n | n
COc1cc(OC)cc(-n2c(=O)c3sccc3n(CC(=O)c3ccc(F)cc3)c2=O)c1 | n | n | n | 56 | n
O=C(COc1ccc(Cl)cc1)NCc1nnc(SCC(=O)NCc2ccc(F)cc2)o1 | n | n | n | n | n
COCCn1cnc2c1c(=O)n(CC(=O)c1ccc3c(c1)OCCO3)c(=O)n2Cc1ccccc1 | n | n | n | n | n
COc1ccc(-c2c(C(=O)O)sc3c2NC(=O)CC3c2cc(F)ccc2F)cc1 (configuration not stated) | n | n | n | 35 | n
CC1CCN(c2ncnc3c2cnn3CC(=O)NCc2cccnc2)CC1 | n | n | n | n | n
CC(C)(C)c1ccc(C2CC(=O)C3=C(C2)Nc2ccccc2N(C(=O)CCC(=O)O)C3c2cccc([N+](=O)[O-])c2)cc1 (configuration not stated) | n | n | n | n | n
COc1ccc(Cn2c3c(c(=O)[nH]c2=O)CN(C2CCCCC2)CN3)cc1 | 43.5 | n | n | 46.6 | n
Cc1ccccc1-c1noc(-c2cn(Cc3ccc(NC(=O)Cc4ccccc4)cc3)cn2)n1 | 60.2 | n | 37.2 | 68.8 | 37.5
Cc1ccccc1Cn1cc(S(=O)(=O)N2CCOCC2)ccc1=O | n | n | n | n | n
Cc1cc(C)n(-c2nc3c(c(=O)n2CC(=O)N2CCCC2)CCCC3)n1 | n | n | n | n | n
O=C(NCc1ccccc1)c1nc2n(n1)-c1ccccc1S(=O)(=O)N2 | n | n | n | 33.7 | n
Cc1ccc(S(=O)(=O)N(C)c2c(C)ccc(S(=O)(=O)N3CCCCC3)c2C)cc1 | n | n | n | 30 | n
SMILES | USP17 block | OTUD3 block | USP28 inh | USP30 block | USP8 block
CC1CCc2c(sc(NC(=O)c3cccc(S(C)(=O)=O)c3)c2C(N)=O)C1 (configuration not stated) | n | n | n | n | 75.4
NC(=O)c1cc(NC(=O)c2ccc3ccccc3c2)cc(C(N)=O)c1 | 65.6 | n | 57.2 | 66.4 | n
Cc1ccccc1CNC(=O)C1CCCN(S(=O)(=O)N2CCCCC2)C1 (configuration not stated) | n | n | n | n | n
c1ccc(-c2nnn3c2nc(NCC2CCCO2)c2ccccc23)cc1 (configuration not stated) | n | n | n | n | n
O=C(Nc1ccc2c(c1)OCCO2)C1CCN(C(=O)c2cc(-c3cccnc3)n[nH]2)CC1 | n | n | 53 | n | n
Cc1ccc(S(=O)(=O)N2CCN(S(=O)(=O)N3CCCCCC3)CC2)cc1 | n | n | n | 40 | 31
